Results filed as inconclusive are left out. Calls of active or inactive are those of the source. How the source made its calls, unless noted: active means hit-call score of the fitted dose curve at least 0.9, where 1 is the maximum; inactive means score below 0.9.

Read-out in test [1]: E-selectin (Homo sapiens) (UniProt P16581)
Description: BSK_SAg_Eselectin: BioMAP Diversity Plus: SAg Assay for Eselectin Biomarker Activity (AID 2283091). The settings on record: primary human HUVEC with PBMC; actives raise or lower the signal. In a few lines:
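E-selectin ELISA readout at 24 h post-dosing in human umbilical vein endothelial cell/PBMC co-culture; gain or loss of signal fitted relative to DMSO baseline.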

Read-out in test [2]: Monokine induced gamma interferon (MIG), CXCL9 (gene 4283)
Description: BSK_SAg_MIG: BioMAP Diversity Plus: SAg Assay for Monokine induced gamma interferon (MIG) Biomarker Activity (AID 2283092). As to conditions: primary human HUVEC with PBMC; actives raise or lower the signal. The essentials:
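ELISA readout of MIG/CXCL9; primary human umbilical vein endothelial cells co-cultured with peripheral blood mononuclear cells; 24 h post-dose; gain/loss fit vs DMSO baseline.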

Test [3] in a line: BSK_SAg_PBMCCytotoxicity: PBMC Cytotoxicity Assessment in the BioMAP Diversity Plus: SAg Assay (AID 2283093).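 Further: PBMC viability measured as Alamar Blue reduction fluorescence at 546/580 nm; fitted both ways against DMSO so a hit may be loss or gain of signal.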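 On AC50: PBMC superantigen activated with SEB plus TSST-1 one hour after compound addition.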 The settings on record: primary human HUVEC with PBMC. The essentials: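 Alamar Blue reduction (6 h, 546/580 nm) reports PBMC cytotoxicity after 90 h superantigen activation (SEB, TSST-1; 20 ng/mL final each) with 1 h compound pre-treatment. Gain or loss of signal fitted versus DMSO.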

Read-out in test [4]: Interleukin-8 (IL8), CXCL8 (gene 3576)
Description: BSK_SAg_IL8: BioMAP Diversity Plus: SAg Assay for Interleukin-8 (IL8) Biomarker Activity (AID 2283094). As to conditions: primary human HUVEC with PBMC; actives raise or lower the signal. The essentials: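 Chemicals were dosed onto a human endothelial–PBMC co-culture, and IL-8 was quantified by ELISA after 24 h. Both increases and decreases were fitted relative to DMSO.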

Test [5] is described as follows: BSK_SAg_Proliferation: Cell Proliferation Assessment in the BioMAP Diversity Plus: SAg Assay (AID 2283095).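 Further: relative cell number as total protein by SRB absorbance in sub-confluent culture.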 The settings on record: primary human HUVEC with PBMC. The essentials: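 Absorbance of sulforhodamine B at 560 nm reports total protein in a human vascular endothelial/PBMC co-culture after 96 h chemical exposure. Gain or loss of signal is fitted in both directions against DMSO.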

Test [6] concerns the target human CYP2B6, CYP2B6 (gene 1555) (UniProt P20813). Briefly: NVS_ADME_hCYP2B6: NovaScreen (NVS) CYP450-related Enzyme Activity (ADME) Assay for human CYP2B6 (AID 2283101; active means hit-call score of the fitted dose curve at least 0.9, where 1 is the maximum). In a few lines: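 Fluorescence-based enzyme activity of recombinant human CYP2B6, measured 1 h post-dose against acetonitrile vehicle baseline. Screened at a single concentration of 10 uM in duplicate before concentration-response follow-up.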

Test [7] deals with human CYP1A2, CYP1A2 (gene 1544) (UniProt P05177). Description: NVS_ADME_hCYP1A2: NovaScreen (NVS) CYP450-related Enzyme Activity (ADME) Assay for human CYP1A2 (AID 2283102; active means hit-call score of the fitted dose curve at least 0.9, where 1 is the maximum;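 on AC50: potency for inhibition since loss of fluorescence marks reduced CYP1A2 activity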). The essentials:
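Fluorescence-intensity enzyme activity read-out, taken 0.5 h post-dosing, using insect-cell-derived recombinant CYP1A2 and specific fluorescent substrate. Acetonitrile served as negative control/baseline. Single-concentration duplicate screen at 10 uM, then concentration-response follow-up.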

For test [8], the target named is human CYP2D6, CYP2D6 (gene 1565) (UniProt P10635). Description: NVS_ADME_hCYP2D6: NovaScreen (NVS) CYP450-related Enzyme Activity (ADME) Assay for human CYP2D6 (AID 2283107; active means hit-call score of the fitted dose curve at least 0.9, where 1 is the maximum). The essentials: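 Fluorescence intensity read 1 h post-dosing; insect-cell-expressed recombinant protein with fluorogenic substrate, no cells. Activity is scored as signal loss relative to acetonitrile baseline, first at a single 10 uM concentration in duplicate, then as concentration series for confirmed actives.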

Test [9] addresses Cytochrome P450 2C19 (Homo sapiens) (UniProt P33261). Description: NVS_ADME_hCYP2C19: NovaScreen (NVS) CYP450-related Enzyme Activity (ADME) Assay for human CYP2C19 (AID 2283113; active means hit-call score of the fitted dose curve at least 0.9, where 1 is the maximum;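 further: potency for inhibition seen as loss of fluorescent signal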). In a few lines:
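Recombinant insect-cell-expressed enzyme, fluorescent substrate, 1 h after chemical addition, fluorescence intensity. Baseline = acetonitrile vehicle; activity scored as signal loss. Primary HTS single concentration 10 uM, duplicate; actives retested in concentration series.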

The target of test [10] is Cytochrome P450 3A4 (Homo sapiens) (UniProt P08684). Description: NVS_ADME_hCYP3A4: NovaScreen (NVS) CYP450-related Enzyme Activity (ADME) Assay for human CYP3A4 (AID 2283110; active means hit-call score of the fitted dose curve at least 0.9, where 1 is the maximum). In a few lines:
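Activity is derived from decreased fluorescence intensity relative to acetonitrile, measured 0.33 hour after dosing insect-cell-expressed CYP3A4 in a cell-free format. Screening used 10 uM in duplicate before concentration-response follow-up.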

Test [11] can be described thus: BSK_SAg_SRB: Viability Assessment in the BioMAP Diversity Plus: SAg Assay (AID 2283096).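 Further: cells read one day after compound addition; hits may be either gain or loss of signal compared with DMSO.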 The settings on record: primary human HUVEC with PBMC. In a few lines: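 This overt-cytotoxicity endpoint quantifies protein in human endothelial/PBMC co-cultures at 24 h using SRB absorbance (560 nm) after trichloroacetic acid fixation. Values reflect signal change from the DMSO negative control, fitted bidirectionally.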

Test [12] concerns the target human Caspase 5 (CASP5), CASP5 (gene 838) (UniProt P51878). Description: NVS_ENZ_hCASP5: NovaScreen (NVS) Enzymatic Assay for human Caspase 5 (CASP5) (AID 2283137; active means hit-call score of the fitted dose curve at least 0.9, where 1 is the maximum). The essentials: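 Chemicals were first tested in duplicate at 25 uM against recombinant caspase 5 from E. coli. Activity was read by fluorescence intensity 2 hours after dosing. Those passing a preset inhibition threshold were retested in singleton concentration-response up to 50 uM.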

In another test the target is Caspase-3 (Homo sapiens) (UniProt P42574). Description: NVS_ENZ_hCASP3: NovaScreen (NVS) Enzymatic Assay for human Caspase 3 (CASP3) (AID 2283139; active means hit-call score of the fitted dose curve at least 0.9, where 1 is the maximum). In a few lines: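 Single-concentration screening at 25 uM in duplicate, with concentration-response follow-up to a 50 uM maximum for chemicals passing the threshold. Caspase-3 (human, E. coli-expressed) activity was read as substrate fluorescence after 1 h, with loss of signal relative to DMSO.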

In test [13] the target is human Acid Phosphatase 1 (ACP1), ACP1 (gene 52) (UniProt P24666). Briefly: NVS_ENZ_hACP1: NovaScreen (NVS) Enzymatic Assay for human Acid Phosphatase 1 (ACP1) (AID 2283136; active means hit-call score of the fitted dose curve at least 0.9, where 1 is the maximum). The essentials:
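Cell-free fluorescence read-out of phosphatase activity, substrate and product separated by mobility shift, taken 1.5 h after compound addition; protein produced in Sf9. Single 25 uM duplicate screen, followed by concentration series for actives, scored as signal loss relative to DMSO.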

Test [14] deals with human CYP2C9, CYP2C9 (gene 1559) (UniProt P11712). Description: NVS_ADME_hCYP2C9: NovaScreen (NVS) CYP450-related Enzyme Activity (ADME) Assay for human CYP2C9 (AID 2283108; active means hit-call score of the fitted dose curve at least 0.9, where 1 is the maximum). The essentials: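 Cell-free assay of recombinant human CYP2C9 produced in Sf9 cells, with enzyme activity read by fluorescence intensity 0.75 h after compound addition. Loss of signal versus an acetonitrile negative control indicates inhibition. Primary screen used 10 uM in duplicate; actives were retested in concentration series.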

In test [15] the target is human AKT serine/threonine Kinase 1 (AKT1), AKT1 (gene 207) (UniProt P31749). Description: NVS_ENZ_hAKT1: NovaScreen (NVS) Enzymatic Assay for human AKT serine/threonine Kinase 1 (AKT1) (AID 2283138; active means hit-call score of the fitted dose curve at least 0.9, where 1 is the maximum). The essentials:
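Compounds were first tested in duplicate at 25 uM, and those passing a threshold such as 30% inhibition were run in concentration-response to a maximum of 50 uM. Enzyme activity was measured after 1 h by fluorescence following substrate/product mobility-shift separation.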

Sequence of human CYP2B6, CYP2B6 (gene 1555) (P20813 whole entry, looked up): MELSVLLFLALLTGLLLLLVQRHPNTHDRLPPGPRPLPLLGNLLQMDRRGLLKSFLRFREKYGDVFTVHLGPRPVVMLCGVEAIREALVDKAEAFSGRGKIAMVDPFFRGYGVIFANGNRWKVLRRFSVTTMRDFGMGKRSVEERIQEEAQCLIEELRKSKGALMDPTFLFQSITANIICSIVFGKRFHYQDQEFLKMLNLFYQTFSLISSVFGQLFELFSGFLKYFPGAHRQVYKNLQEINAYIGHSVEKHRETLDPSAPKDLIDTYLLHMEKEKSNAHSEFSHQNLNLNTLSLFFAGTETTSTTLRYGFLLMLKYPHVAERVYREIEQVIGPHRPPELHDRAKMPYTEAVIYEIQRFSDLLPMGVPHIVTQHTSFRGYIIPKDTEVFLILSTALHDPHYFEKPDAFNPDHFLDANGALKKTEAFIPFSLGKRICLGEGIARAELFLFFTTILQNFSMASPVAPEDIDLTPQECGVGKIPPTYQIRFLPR
Sequence of E-selectin (Homo sapiens) (P16581 whole entry, looked up): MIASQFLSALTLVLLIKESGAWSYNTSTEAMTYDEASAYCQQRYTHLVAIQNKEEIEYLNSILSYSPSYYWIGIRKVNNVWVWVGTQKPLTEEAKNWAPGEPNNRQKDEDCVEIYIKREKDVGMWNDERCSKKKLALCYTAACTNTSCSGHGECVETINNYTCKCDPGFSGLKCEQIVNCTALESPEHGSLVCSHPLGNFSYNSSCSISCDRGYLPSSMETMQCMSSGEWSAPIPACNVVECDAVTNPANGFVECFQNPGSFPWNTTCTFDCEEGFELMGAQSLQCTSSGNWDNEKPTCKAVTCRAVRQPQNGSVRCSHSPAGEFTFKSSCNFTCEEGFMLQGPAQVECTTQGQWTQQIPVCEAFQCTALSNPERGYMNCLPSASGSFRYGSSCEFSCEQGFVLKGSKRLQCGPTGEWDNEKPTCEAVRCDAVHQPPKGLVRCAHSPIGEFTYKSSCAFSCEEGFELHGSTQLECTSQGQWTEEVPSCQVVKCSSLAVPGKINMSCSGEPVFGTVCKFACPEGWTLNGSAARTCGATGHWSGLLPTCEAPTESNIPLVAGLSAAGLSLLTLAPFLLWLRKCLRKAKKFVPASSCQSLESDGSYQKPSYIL
Sequence of human AKT serine/threonine Kinase 1 (AKT1), AKT1 (gene 207) (P31749 whole entry, looked up): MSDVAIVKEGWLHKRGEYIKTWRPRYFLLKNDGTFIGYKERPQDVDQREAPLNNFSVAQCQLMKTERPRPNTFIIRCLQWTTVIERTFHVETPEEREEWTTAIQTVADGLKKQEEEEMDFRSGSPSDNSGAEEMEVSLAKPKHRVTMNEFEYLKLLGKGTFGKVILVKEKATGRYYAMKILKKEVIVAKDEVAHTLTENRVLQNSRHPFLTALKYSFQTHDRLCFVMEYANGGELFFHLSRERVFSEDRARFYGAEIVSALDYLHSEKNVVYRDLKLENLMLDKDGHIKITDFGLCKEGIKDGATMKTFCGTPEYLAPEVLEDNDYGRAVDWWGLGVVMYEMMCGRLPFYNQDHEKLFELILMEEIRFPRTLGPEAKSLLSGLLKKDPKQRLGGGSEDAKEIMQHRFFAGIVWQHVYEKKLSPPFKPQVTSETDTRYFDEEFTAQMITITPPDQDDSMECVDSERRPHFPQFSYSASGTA
Sequence of human Caspase 5 (CASP5), CASP5 (gene 838) (P51878 whole entry, looked up): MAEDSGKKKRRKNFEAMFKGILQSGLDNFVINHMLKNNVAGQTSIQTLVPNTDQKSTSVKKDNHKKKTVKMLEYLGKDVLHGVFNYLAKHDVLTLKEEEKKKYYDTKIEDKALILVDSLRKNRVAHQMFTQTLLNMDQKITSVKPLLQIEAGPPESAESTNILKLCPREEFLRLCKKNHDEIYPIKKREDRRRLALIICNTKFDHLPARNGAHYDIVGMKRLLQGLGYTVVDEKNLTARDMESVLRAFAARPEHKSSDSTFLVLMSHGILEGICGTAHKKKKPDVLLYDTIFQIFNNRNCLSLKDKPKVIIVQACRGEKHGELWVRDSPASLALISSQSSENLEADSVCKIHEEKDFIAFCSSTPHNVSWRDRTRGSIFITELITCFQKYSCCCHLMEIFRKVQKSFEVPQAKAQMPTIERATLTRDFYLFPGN
Sequence of human CYP1A2, CYP1A2 (gene 1544) (P05177 whole entry, looked up): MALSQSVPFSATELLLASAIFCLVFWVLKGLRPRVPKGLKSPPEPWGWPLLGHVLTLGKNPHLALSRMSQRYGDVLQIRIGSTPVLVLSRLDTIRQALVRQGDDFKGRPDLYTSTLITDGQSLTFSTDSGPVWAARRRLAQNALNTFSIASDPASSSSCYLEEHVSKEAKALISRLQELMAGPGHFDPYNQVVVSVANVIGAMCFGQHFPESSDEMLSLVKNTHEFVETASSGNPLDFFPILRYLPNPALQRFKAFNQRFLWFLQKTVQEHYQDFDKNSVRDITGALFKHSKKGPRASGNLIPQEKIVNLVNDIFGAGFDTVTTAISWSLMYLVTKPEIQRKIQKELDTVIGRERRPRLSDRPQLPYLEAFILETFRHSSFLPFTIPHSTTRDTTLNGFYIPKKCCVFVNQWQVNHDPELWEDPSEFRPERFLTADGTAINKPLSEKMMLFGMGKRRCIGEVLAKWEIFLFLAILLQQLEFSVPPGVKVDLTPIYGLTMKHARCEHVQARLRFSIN
Sequence of Cytochrome P450 3A4 (Homo sapiens) (P08684 whole entry, looked up): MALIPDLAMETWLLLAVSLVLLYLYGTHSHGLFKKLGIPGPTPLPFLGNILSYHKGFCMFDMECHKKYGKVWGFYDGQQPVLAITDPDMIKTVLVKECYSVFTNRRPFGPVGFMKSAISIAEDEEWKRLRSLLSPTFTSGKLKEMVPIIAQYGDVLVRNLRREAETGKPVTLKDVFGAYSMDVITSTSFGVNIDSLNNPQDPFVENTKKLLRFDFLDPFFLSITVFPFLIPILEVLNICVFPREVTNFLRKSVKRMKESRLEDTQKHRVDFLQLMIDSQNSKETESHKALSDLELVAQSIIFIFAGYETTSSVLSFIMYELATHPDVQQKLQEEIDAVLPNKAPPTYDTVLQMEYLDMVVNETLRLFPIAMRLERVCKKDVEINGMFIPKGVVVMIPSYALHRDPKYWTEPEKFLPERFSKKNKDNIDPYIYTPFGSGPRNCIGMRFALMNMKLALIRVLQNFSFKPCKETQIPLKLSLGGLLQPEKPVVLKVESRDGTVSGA
Sequence of human CYP2D6, CYP2D6 (gene 1565) (P10635 whole entry, looked up): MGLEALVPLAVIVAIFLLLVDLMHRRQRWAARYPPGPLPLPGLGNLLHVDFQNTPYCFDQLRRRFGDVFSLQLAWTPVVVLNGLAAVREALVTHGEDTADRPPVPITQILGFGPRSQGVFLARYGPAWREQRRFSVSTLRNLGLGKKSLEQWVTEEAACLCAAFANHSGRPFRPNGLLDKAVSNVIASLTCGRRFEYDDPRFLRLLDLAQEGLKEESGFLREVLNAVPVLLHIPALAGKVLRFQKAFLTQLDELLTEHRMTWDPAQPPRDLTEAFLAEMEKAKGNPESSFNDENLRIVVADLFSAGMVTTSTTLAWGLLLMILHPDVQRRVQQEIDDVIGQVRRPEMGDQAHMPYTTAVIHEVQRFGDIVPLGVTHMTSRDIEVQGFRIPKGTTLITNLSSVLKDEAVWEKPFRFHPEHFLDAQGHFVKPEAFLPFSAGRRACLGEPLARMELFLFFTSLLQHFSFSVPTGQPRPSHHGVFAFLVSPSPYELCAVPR
Sequence of human CYP2C9, CYP2C9 (gene 1559) (P11712 whole entry, looked up): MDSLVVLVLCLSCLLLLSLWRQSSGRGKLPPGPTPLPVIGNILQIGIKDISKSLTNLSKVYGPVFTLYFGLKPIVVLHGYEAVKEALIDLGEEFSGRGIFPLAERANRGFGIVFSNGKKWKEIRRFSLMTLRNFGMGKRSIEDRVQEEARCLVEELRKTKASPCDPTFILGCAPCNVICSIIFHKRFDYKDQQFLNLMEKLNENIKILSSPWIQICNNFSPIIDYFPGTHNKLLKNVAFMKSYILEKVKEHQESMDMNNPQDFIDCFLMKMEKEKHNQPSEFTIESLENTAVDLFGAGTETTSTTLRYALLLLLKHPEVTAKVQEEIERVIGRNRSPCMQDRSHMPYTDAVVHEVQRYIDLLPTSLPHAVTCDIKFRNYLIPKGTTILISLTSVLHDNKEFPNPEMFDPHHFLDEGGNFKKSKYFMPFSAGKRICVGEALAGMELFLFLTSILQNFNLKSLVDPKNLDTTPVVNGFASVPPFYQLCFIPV
Sequence of Caspase-3 (Homo sapiens) (P42574 whole entry, looked up): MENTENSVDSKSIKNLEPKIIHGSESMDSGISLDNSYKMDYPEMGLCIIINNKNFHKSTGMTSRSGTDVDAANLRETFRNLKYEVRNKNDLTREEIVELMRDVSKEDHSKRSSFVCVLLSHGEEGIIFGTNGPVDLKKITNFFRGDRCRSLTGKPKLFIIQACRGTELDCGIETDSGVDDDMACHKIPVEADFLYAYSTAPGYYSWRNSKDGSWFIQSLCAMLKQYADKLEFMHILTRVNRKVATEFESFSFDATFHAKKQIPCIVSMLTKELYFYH
Sequence of human Acid Phosphatase 1 (ACP1), ACP1 (gene 52) (P24666 whole entry, looked up): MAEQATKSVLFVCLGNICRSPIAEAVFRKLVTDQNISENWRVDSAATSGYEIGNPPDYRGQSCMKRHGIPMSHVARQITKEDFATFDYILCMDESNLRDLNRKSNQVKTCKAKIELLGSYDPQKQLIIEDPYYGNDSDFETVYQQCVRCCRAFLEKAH

On to `Oc1ccc2c(c1)OC[C@@H](N1CCC(O)(c3ccc(F)cc3)CC1)[C@H]2O`, for which the result in test [1], in test [2], in test [3], in [4], in test [5] and in test [7] was inactive. In addition, the compound was classed as inactive in test [8]. Moreover, the AC50 (in general, the midpoint of the concentration-response curve, whichever way the signal moves) in test [6] is 6.22 µM (active); in test [9], 7.71 µM (active).
For the compound `C=CCOC(=O)c1ccccc1C(=O)OCC=C`, the outcome in [1], in test [2], in [3], in test [4] and in test [5] was inactive. The AC50 was 7.79 µM (active) in [6], 3.03 µM (active) in test [7], 6.19 µM (active) in test [10] and 2.99 µM (active) in [9].
In the case of `COc1cc(S(=O)(=O)O)c(C)cc1N=Nc1c(O)ccc2cc(S(=O)(=O)O)ccc12`, the result in [1], in test [2], in [3], in [4], in test [5] and in test [11] was inactive. The AC50 is 19.9 µM (active) in [12] and 15.3 µM (active) in the test with Caspase-3 (Homo sapiens).
For `COc1ccc2c(c1)c(CC(=O)O)c(C)n2C(=O)c1ccc(Cl)cc1`, the outcome in test [1], in test [2], in test [3], in [4], in [5] and in test [6] was inactive. The AC50 in test [10] was 10 µM (active).
As for `CCCc1cc(=O)[nH]c(=S)[nH]1`, the result in [1], in [2], in test [3], in test [4], in test [5] and in test [11] was inactive. Besides, the outcome (in test [13]; in the test with Caspase-3 (Homo sapiens)) was inactive.
With `CCCCCCC(=O)OCC`, the result in test [1], in test [2], in test [3], in test [4], in test [5] and in test [8] was inactive. For the same compound, the AC50 in test [14] was 14.8 µM (active).
As for `Nc1nc(N)c2nc(CNc3ccc(C(=O)N[C@@H](CCC(=O)O)C(=O)O)cc3)cnc2n1`, the result in test [1], in test [2], in test [3] and in test [4] was inactive. The values for the AC50 in [5] and in test [14] were 3.22 µM (active) and 12.3 µM (active), respectively.
Consider `CNC(=O)[C@H]1O[C@@H](n2cnc3c(NCc4cc(Cl)ccc4OCc4cc(C)no4)ncnc32)[C@H](O)[C@@H]1N`, for which the outcome in test [1], in test [2], in [3], in test [4], in test [5] and in test [15] was inactive.
`COc1ccc(C)cc1N`: the result in [1], in test [2], in [3], in test [4], in test [5] and in [12] was inactive.
For `CCCCCCCCCCCC(=O)OC`, the result in test [1], in test [2], in test [4], in test [5], in [11] and in [15] was inactive. The half-maximal activity concentration (AC50) in test [3] is 20 µM (active).

These data come from PubChem BioAssay (EPA / NIEHS).
